Screening results from PubChem.
MazEF act – activators of E. coli MazEF toxin-antitoxin RNase, primary screen, biochemical, fluorescence, uHTS. actives 0.32% (n = 350,000). activation, % at 20 µM. FAM/BHQ RNA-DNA oligo cleavage fluorescence, 5 h. AID 504720, 2011. Endoribonuclease toxin MazF (Escherichia coli (strain K12)), P0AE70; in the data active means activation above about 50%
Target sequence (P0AE70 whole entry, looked up): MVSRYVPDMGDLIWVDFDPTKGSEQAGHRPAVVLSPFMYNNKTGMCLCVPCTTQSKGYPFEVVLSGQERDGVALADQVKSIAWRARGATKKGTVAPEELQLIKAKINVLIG
Autofluor counter – flagged as autofluorescent in microsphere protease counterscreen; compound autofluorescence counterscreen, microsphere flow cytometry; stronger effect = higher value; fluorescence intensity (test concentration not listed); actives 3.1% (n = 360,000); AID 624483; in the data active means fluorescence intensity above about 16000; inconclusive means no clear call, values can overlap the other calls
BoNT-F LC inh – BoNT/F light chain protease inhibitors, primary screen, biochemical, flow cytometry, MLPCN library; Multiplex microsphere protease cleavage assay; Botulinum neurotoxin type F light chain protease (Clostridium botulinum); inhibition, % at 10 µM; actives 0.22% (n = 360,000); in the data active means inhibition above about 35%, passing the limit was not always enough; inconclusive means no clear call, values can overlap the other calls
BoNT A protease – BoNT/A light chain protease inhibitors, primary screen, biochemical, flow cytometry, MLPCN library; multiplex microsphere protease substrate cleavage; Botulinum neurotoxin type A light chain protease (Clostridium botulinum A str. ATCC 3502); inhibition, % at 10 µM; actives 0.17% (n = 360,000)
Anthrax LF prot – Bacillus anthracis LF protease inhibitors, primary screen, biochemical, multiplex microsphere, MLPCN library | AID 588501, 2011 | actives 0.12% (n = 360,000) | multiplex microsphere protease cleavage assay | Lethal factor (Bacillus anthracis), P15917 | inhibition, % at 10 µM
Large screens that a line does not name were inactive. Hits are enriched below; roughly 3.6% of the tested compounds scored in any of these assays. Unless noted, no stated cut-off is given here; in the data, active means inhibition above about 30%; inconclusive means no clear call, values can overlap the other calls; inactive means below that.

Cc1ccsc1C(=O)Nc1ccccc1N1CCOCC1	Autofluor counter 18871
C#CCOCCOCCOCCNc1nc(N2CCN(C(=O)[C@H]([C@@H](C)CC)n3cc([C@@H](N)Cc4ccc(O)cc4)nn3)CC2)nc(N2CCN(C(=O)[C@H]([C@@H](C)CC)n3cc([C@@H](N)Cc4ccc(O)cc4)nn3)CC2)n1	MazEF act 51
O=C1C2ON(c3ccccc3)C(c3ccncc3)C2C(=O)N1c1ccc(Br)cc1 (centres undefined)	Autofluor counter 20513, BoNT A protease inconclusive
O=[N+]([O-])c1cc(/C=N/O)ccc1SCc1ccccc1	Autofluor counter 22700, BoNT A protease inconclusive
O=c1ncn(-c2ccccc2C(F)(F)F)c2ncccc12	none
Cc1ccccc1C(=O)NNS(=O)(=O)c1cccc([N+](=O)[O-])c1	none
CC1CN(CCCOc2ccccc2[N+](=O)[O-])CC(C)O1 (centres undefined)	Autofluor counter 23581
CCOC(=O)C1CCCN(C(=O)c2ccc(OC)cc2)CC1 (centres undefined)	none (no result: MazEF act)
O=C(COC(=O)c1ccccc1N1C(=O)C2C3CCC(C3)C2C1=O)c1ccccc1 (centres undefined)	none
CCCc1nn(C)c2c1C(c1cccnc1)C(C#N)=C(N)O2 (centres undefined)	Autofluor counter 23902
CN(Cc1cnccn1)C(=O)C1CCC(=O)N(CCc2ccc(Cl)cc2)C1 (centres undefined)	none
CCN1/C(=C/c2ccc3cc(C)ccc3[n+]2CC)Sc2cc(C)c(C)cc21	MazEF act 71, BoNT A protease 49
CCOc1ccc(C2C(=O)N(C3CCCCC3)CC(=O)N2CC2CCCO2)cc1OC (centres undefined)	none
CC(C)c1ccc(NC(=O)CSc2nc3ccccc3nc2N2CCCC2)cc1	none
O=[N+]([O-])c1ccc(N2CCN(S(=O)(=O)c3ccc(Cl)cc3)CC2)cc1NCC1CCCO1 (centres undefined)	Autofluor counter 16643
CC1(C)NC(=O)N(CCSc2ccc(Cl)cc2)C1=O	Autofluor counter 19822
Cc1cc(N2CCCC2)nc2ccccc12	none
O=C(N/N=C/c1ccc([N+](=O)[O-])o1)c1ccc2c(c1)OCO2	none
O=C(O)CCC(=O)OCC1CCCCC1	Autofluor counter 19321, BoNT A protease inconclusive
COc1ccc(CNC2CCCc3ccccc32)c(OC)c1 (centres undefined)	BoNT-F LC inh inconclusive, BoNT A protease inconclusive
CC(=O)OCCn1c2nc(=O)[nH]c(=O)c-2nc2cc(C)c(C)cc21	MazEF act 480, BoNT-F LC inh 42
O=C(NCCCc1ccccc1)c1cccc(NC(=O)C2CCCCC2)c1	none
Cc1ccc(OCC(=O)NN=C2c3ccccc3-c3ccccc32)cc1	Autofluor counter 23454
Cc1nnc(NC(=O)C2CCN(c3nnnn3-c3ccccc3)CC2)s1	Autofluor counter 21118, BoNT A protease inconclusive
COc1ccc(CC(=O)n2nc(-c3ccc(Cl)cc3)nc2NCc2ccco2)cc1	Autofluor counter 24639, BoNT A protease inconclusive
Cn1c(SCC(=O)Nc2nccs2)nnc1-c1ccc(S(=O)(=O)N2CCCC2)cc1	Autofluor counter 19176
COc1ccc(CCNC(=O)c2ccc(CS(=O)(=O)c3ccc(C)cc3)o2)cc1OC	none
Cc1sc2nc(SCC(=O)c3cccs3)n(Cc3ccco3)c(=O)c2c1C	Autofluor counter 22489
O=C(CC1CCCC1)N1CCN(S(=O)(=O)c2ccc(F)cc2)CC1	none
O=C(CC1SC(N2CCCCC2)=NC1=O)Nc1cccc(C(=O)Nc2ncccc2O)c1 (centres undefined)	BoNT-F LC inh inconclusive
CC(=O)C1=C(O)C(=O)N(c2cccc(Br)c2)C1c1ccccc1Cl (centres undefined)	BoNT-F LC inh inconclusive
COc1ccc(-c2cn[nH]c2N)c(OC)c1	Autofluor counter 17696
Cc1cccc(Cn2c(CN3CCN(Cc4ccccc4)CC3)nc3c2c(=O)[nH]c(=O)n3C)c1	none
C=CCn1c(Cc2cccs2)nnc1SCC(=O)Nc1ccc(OC)cc1	Autofluor counter 16196
Cn1c(O)c(C=NC2CCCCC2)c(=O)[nH]c1=S	none
CC(=O)c1c(C)[nH]c(C(=O)OCC(=O)NC(C)c2ccccc2)c1C (centres undefined)	none
CN1CCN(C2=CC3=CC(=C(C#N)C#N)CCC3CC2)CC1 (centres undefined)	Autofluor counter 17359 (no result: MazEF act)
CC(C)OC(=O)c1ccc(NC(=O)c2cncc(Br)c2)cc1	none
Cc1ccc2c(c1)NCCO2	Autofluor counter 23601, BoNT A protease inconclusive
Cn1c(=O)c2c(nc(Br)n2CCSc2nnnn2-c2ccccc2)n(C)c1=O	Autofluor counter 20475
CCCC(=O)Nc1c2c(nn1-c1cccc(C)c1C)CS(=O)(=O)C2	none
Cn1nnnc1SCC(=O)Nc1cc(C(=O)O)cc(C(=O)O)c1	Autofluor counter 17115, BoNT A protease inconclusive
Cc1oc(-c2ccccc2F)nc1CN1CCC(C(=O)NC2CC2)CC1	Autofluor counter 20198
COc1ccc(N=c2oc3c(OC)cccc3cc2C(=O)NCc2ccco2)cc1OC	MazEF act 344, Autofluor counter 19539, BoNT A protease inconclusive
O=C(COC(=O)c1ccccc1C(=O)c1ccc(Cl)c([N+](=O)[O-])c1)NC1CCCCCC1	Autofluor counter 23481
Cc1ccc(NC(=O)c2ccc(NCC3CCCO3)c([N+](=O)[O-])c2)cc1Cl (centres undefined)	MazEF act 267
Cc1ccc(C)c(N(CC(=O)NCc2ccco2)C(=O)CCC(=O)Nc2nccs2)c1	none
CC(C)(C)c1csc(N(CCC#N)CCC#N)n1	Autofluor counter 16153
CO/N=C(\c1ccccc1)c1cccnc1	BoNT-F LC inh 55.8
CCOC(=O)c1c(C)[nH]c(C(=O)COC(=O)C(C)N2C(=O)C3CCCCC3C2=O)c1C (centres undefined)	Autofluor counter 24956
CCN1/C(=C/c2ccc3cc(C)ccc3[n+]2CC)Sc2ccccc21	MazEF act 69, BoNT A protease 78
O=C1NC(c2ccccc2)=C(c2ccc3ccccc3n2)C(c2ccccc2)N1 (centres undefined)	none
Cc1nn(CC(=O)NCCCN2CCCC2=O)c(C)c1[N+](=O)[O-]	none
CCc1cc(OCCCSc2nc(C)cc(=O)[nH]2)ccc1Cl	Autofluor counter 24555, BoNT A protease inconclusive
O=C(NCCc1ccccc1)c1cccc(N2CCCC2=O)c1	none
COc1ccc2[nH]c(=O)c(CN(C(=O)NC3CCCCC3)C3CCCCC3)cc2c1	none
CN=c1scc(-c2ccc(F)cc2)n1/N=C/c1ccc(O)c(O)c1	none
CC1(C)NC(=O)N(CCCOc2ccccc2Br)C1=O	Autofluor counter 16174
